Data as given in PubChem BioAssay (EPA / NIEHS).
Calls of active or inactive are those of the source. How the source made its calls: active means hit-call score of the fitted dose curve at least 0.9, where 1 is the maximum; inactive means score below 0.9.

Read-out: Glutathione S-Transferase (GSTA2), GSTA2 (gene 2939)
Test: LTEA_HepaRG_GSTA2: Life Technologies and Expression Analysis (LTEA) Assay for Glutathione S-Transferase (GSTA2) using HepaRG (AID 2283497)
Details: mRNA level, 48 h; actives raise or lower the signal
Procedure: LTEA_HepaRG is a cell based, multiplexed-readout assay that uses HepaRG, a human liver cell line, with measurements taken at 48 hours after chemical dosing on a 96-well plate.LTEA_HepaRG_GSTA2 is one of 102 assay component(s) measured in the LTEA HepaRG cell culture assay. It is a marker of Oxidative Stress.Data from the assay component LTEA_HepaRG_GSTA2 was analyzed into 1 endpoint. This assay endpoint, LTEA_HepaRG_GSTA2, was analyzed with bidirectional fitting relative to DMSO as the negative control and baseline of activity. Using a type of inducible reporter, measures of mRNA induction for gain or loss-of-signal activity can be used to understand regulation of transcription factor activity. To generalize the intended target to other relatable targets, this assay endpoint is annotated to the transferase intended target family, where the subfamily is alkyl and aryl transferase.
A total of 1060 chemcials from the ToxCast library were tested in eight-point concentration-response experiments. Cell culture and cytotoxicity assays were conducted at Thermo Fisher Scientific's Custom Services facility (Madison, WI). A single lot of human HepaRG cells (Thermo Fisher Scientific, Frederick, MD) was used for the cell culture experiments. 96-well format collagen type I coated plates of human HepaRG cells were prepared using established methods. Briefly, cryopreserved HepaRG cells were thawed, plated at a density of approximately 100,000 cells/well in HepaRG Thaw, Plate, and General Purpose media (HPRG770, Thermo Fisher Scientific), and incubated for 48 hours. 0.5% DMSO was selected as vehicle control to balance the requisite need of DMSO in HepaRG cultures to maintain differentiation (for example, baseline metabolism, proportions of hepatocytes vs. cholangiocytes), while enabling further hepatic receptor pathway activation (for example, PXR and CAR) in response to chemical exposure. 48 hours after plating, the culture medium was replaced with HepaRG Serum-Free Incudtion Media. Cells were exposed to each test chemical in duplicate and maintained in CO2 incubators for another 48 hours. Chemical plates were thawed to room temperature and 200x concentrations of treatment groups were prepared. 8-point conentration-reponse curves were made with the highest exposure at 100 uM, followed by half-log dilutions, all in 0.5% DMSO. Each test plate contained variouse controls, induction positive controls (1mM phenobarbital), cytotoxicity positive controls ([…] aflatoxin B1), vehicle controls (0.5% DMSO), and total lysis controls (0.5% DMSO). Cell morphology images were taken using an Essen IncuCyte FLR automated microscope, with six 96-well plates imaged in about 24 minutes. Images were captured and exported and JPEG files. Spent culture media was transfered to black-well plates for the LDH assay, and remaining media was sorted at -80 C for later use. Cells were treated with RLT buffer and frozen until shipped for gene expression analysis. Total RNA was isolated from the cell suspension in 75 uL of Buffer RLT (Qiagen, Germantown, MD 20874) by Quintiles/Expression Analysis (Durham, NC) using a custom isolation procedure. Total RNA from each plate well was transferred to a preamplification plate. Fluidigm's 96.96 Dynamic ArrayTM (Fluidigm, Amsterdam, the Netherlands) technology was used for gene expression analyses by quantitative reverse transcription polymerase chain reaction (qRT-PCR, performed by Quintiles/Expression Analysis, Durham, NC)89. Standard TaqManTM Assays (Applied Biosystems/ThermoFisher Scientific, Foster City, CA) were used to assess the expression of 93 genes selected based on their selectivity and sensitivity to important hepatic receptors known to be modulated by environmental chemicals; importance in human hepatocyte functionality; and hepatotoxicity. […]

| Compound | outcome | AC50 |
| --- | --- | --- |
| CN(C)C(=O)Nc1cccc(C(F)(F)F)c1 | inactive |  |
| CCOP(=S)(OCC)Oc1ccc([N+](=O)[O-])cc1 | inactive |  |
| CCOC(=O)COc1cc(-c2nn(C)c(OC(F)F)c2Cl)c(F)cc1Cl | inactive |  |
| COP(=O)(OC)OC(Br)C(Cl)(Cl)Br (stereo not given) | inactive |  |
| CNC(=O)ON=C(C)SC | inactive |  |
| COc1cccc(C(=O)NN(C(=O)c2cc(C)cc(C)c2)C(C)(C)C)c1C | inactive |  |
| CC(C)=CC1C(C(=O)OCN2C(=O)C3=C(CCCC3)C2=O)C1(C)C (stereo not given) | inactive |  |
| CCCCN(CC)c1c([N+](=O)[O-])cc(C(F)(F)F)cc1[N+](=O)[O-] | inactive |  |
| CCC(=NOC/C=C/Cl)C1=C(O)CC(C2CCOCC2)CC1=O (stereo not given) | inactive |  |
| CCCSP(=O)(OCC)Oc1ccc(Br)cc1Cl (stereo not given) | inactive |  |
| CNC(=O)ON=C(SC)C(=O)N(C)C | inactive |  |
| CC(C)[C@H](C(=O)O[C@H](C#N)c1cccc(Oc2ccccc2)c1)c1ccc(Cl)cc1 | inactive |  |
| CON=C(C(=O)OC)c1ccccc1CON=C(C)c1cccc(C(F)(F)F)c1 | inactive |  |
| COP(=O)(NC(C)=O)SC (stereo not given) | inactive |  |
| CCNc1nc(Cl)nc(NC(C)(C)C#N)n1 | inactive |  |
| N#CSCSC#N |  | 76.2 µM (active) |
| CCc1cccc(C)c1N(C(=O)CCl)C(C)COC (stereo not given) |  | 18 µM (active) |
| CCCOc1nn(C(=O)NS(=O)(=O)c2ccccc2C(=O)OC)c(=O)n1C | inactive |  |
| CC1=NNC(=O)N(/N=C/c2cccnc2)C1 | inactive |  |
| CCOP(=O)(OCC)Oc1cc(C)nc(C(C)C)n1 | inactive |  |

| Compound | outcome | AC50 |
| --- | --- | --- |
| Nc1nc(N)nc(NC2CC2)n1 | inactive |  |
| S=C1NCCN1 | inactive |  |
| CCC(CC)Nc1c([N+](=O)[O-])cc(C)c(C)c1[N+](=O)[O-] | inactive |  |
| CC(=NC#N)N(C)Cc1ccc(Cl)nc1 | inactive |  |
| CCOP(=S)(OCC)SCCSCC | inactive |  |
| CCCCOC(=O)[C@@H](C)Oc1ccc(Oc2ccc(C#N)cc2F)cc1 | inactive |  |
| CCCSP(=O)(OCC)SCCC | inactive |  |
| Cc1cc(C2CC2)nc(Nc2ccccc2)n1 | inactive |  |
| CCOP(=O)(SC(C)CC)N1CCSC1=O (stereo not given) | inactive |  |
| CNC(=O)Oc1cccc2c1OC(C)(C)O2 | inactive |  |
| CC[C@H](C)[C@H]1O[C@]2(C=C[C@@H]1C)C[C@@H]1C[C@@H](C/C=C(\C)[C@@H](O[C@H]3C[C@H](OC)[C@@H](O[C@H]4C[C@H](OC)[C@@H](NC)[C@H](C)O4)[C@H](C)O3)[C@@H](C)/C=C/C=C3\CO[C@@H]4[C@H](O)C(C)=C[C@@H](C(=O)O1)[C@]34O)O2 |  | 23.3 µM (active) |
| CCOP(=S)(OCC)OC(Cl)C(Cl)(Cl)Cl (stereo not given) | inactive |  |
| CSC1=N[C@@](C)(c2ccccc2)C(=O)N1Nc1ccccc1 |  | 33.9 µM (active) |
| C#CC(C)(C)NC(=O)c1cc(Cl)cc(Cl)c1 | inactive |  |
| O=[N+]([O-])c1cc(C(F)(F)F)c(Cl)c([N+](=O)[O-])c1Nc1ncc(C(F)(F)F)cc1Cl |  | 24.9 µM (active) |
| CCCCSP(=O)(SCCCC)SCCCC | inactive |  |
| O=C(O)c1cc(Oc2ccc(C(F)(F)F)cc2Cl)ccc1[N+](=O)[O-] | inactive |  |
| CCC(=O)Nc1ccc(Cl)c(Cl)c1 |  | 72.5 µM (active) |
| CCOP(=S)(OCC)Oc1cc(C)nc(C(C)C)n1 | inactive |  |
| CN(C)[C@@H]1C(=O)C(C(N)=O)=C(O)[C@@]2(O)C(=O)C3=C(O)c4c(O)cccc4[C@@](C)(O)[C@H]3[C@H](O)[C@@H]12 | inactive |  |
